Screening results deposited in PubChem BioAssay by Paczesny and Yang Labs, IUPUI and University of Michigan.
ST2 inh: IL1RL1 inhibition; AlphaLISA ST2-Fc/biotin-IL-33 interaction, 1 h; inhibition, % for hits at 17 µM; 78,000 tested, 2.3% active; AID 1259354; in the data active means inhibition above about 30%
Target sequence (Q01638 whole entry, looked up): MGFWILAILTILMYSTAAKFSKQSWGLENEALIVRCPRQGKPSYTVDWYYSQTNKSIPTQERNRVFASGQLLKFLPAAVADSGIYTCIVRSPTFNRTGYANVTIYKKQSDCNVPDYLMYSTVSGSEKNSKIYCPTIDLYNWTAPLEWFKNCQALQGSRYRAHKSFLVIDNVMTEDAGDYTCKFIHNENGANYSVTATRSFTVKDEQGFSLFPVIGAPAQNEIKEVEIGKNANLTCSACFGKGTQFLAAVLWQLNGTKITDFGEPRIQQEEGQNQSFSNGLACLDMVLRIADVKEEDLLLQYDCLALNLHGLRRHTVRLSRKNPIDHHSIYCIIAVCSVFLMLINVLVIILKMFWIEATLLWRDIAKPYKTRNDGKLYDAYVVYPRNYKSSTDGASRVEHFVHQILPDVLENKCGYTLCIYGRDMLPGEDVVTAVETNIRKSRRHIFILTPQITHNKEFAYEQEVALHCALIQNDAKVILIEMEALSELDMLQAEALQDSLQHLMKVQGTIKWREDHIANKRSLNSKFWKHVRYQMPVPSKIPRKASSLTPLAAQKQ
Active calls of the source: *; i = inactive. The sample as a whole holds a higher share of hits than the screen did.

SMILES | ST2 inh
CCn1cc(C(=O)N2CCOCC2)c(=O)c2cc(S(=O)(=O)N3CCOCC3)ccc21 | i
CCOc1ccc(N2C(=O)NC(=O)C(=S(C)C)C2=O)cc1 | i
COC(=O)[C@@H]1Cc2ncn(Cc3ccc(Cl)cc3)c2CN1Cc1ccc(CO)o1 | i
Cc1nc(CCN(C)C(=O)CCNC(=O)c2ccccc2F)no1 | i
Cc1[nH]n(-c2ccccc2)c(=O)c1C=Nc1ccc([N+](=O)[O-])cc1Cl | i
CC(C)c1ccc(NC(=O)c2ccc3c(c2)NC(=O)C2CCCCN32)cc1 (stereo not drawn) | 99.0%*
COc1ccc(Cl)cc1NC(=O)NCCc1nc2cccnc2n1-c1ccccc1 | i
O=C(CSc1nnc2c(n1)[nH]c1ccccc12)NCCc1ccccc1 | i
c1ccc(C2(CNc3ccccn3)CCCC2)cc1 | i
N#Cc1c(-n2cccc2C=O)sc2c1CCCC2 | i
O=c1[nH]c(CN2CCOCC2)nc2c1C1(CCCC1)Cc1ccccc1-2 | i
Cc1cc(CNC(=O)c2cnn(-c3nccc(-c4cc(C)sc4C)n3)c2C)on1 | 30.0%*
NN(Cc1ccccc1)c1ccccc1 | 37.0%*
CCOc1cccc2cc(C(N)=O)c(=Nc3sc4c(c3C#N)CCCC4)oc12 | i
CCOc1ccc(S(=O)(=O)N=C2C=CC(=O)c3ccccc32)cc1 | 49.0%*
COC(CNC(=O)C1CCC(Cn2c(=O)[nH]c3ccsc3c2=O)CC1)OC (stereo not drawn) | i
CCCCN(CC)CCCNC(=O)c1cc2cc3ccc(OC)cc3nc2o1 | i
O=C(O)c1cc(NC(=O)C(c2ccccc2)c2ccccc2)cc(C(=O)O)c1 | i
CC(C)NC(=O)CSc1nc(-c2cccc(Cl)c2)nc2cc(=O)[nH]n12 | 96.0%*
O=C(NCCc1ccccc1)c1ccccc1-c1nc2ccccc2[nH]1 | i
NC(CO)C(O)c1ccc([N+](=O)[O-])cc1 (stereo not drawn) | i
COc1ccc(N(N)Cc2ccccc2)cc1 | 50.0%*
CC(=O)Nn1nc2cc3nnnc3cc2[nH]1 | i
O=C(c1ccccc1Cl)N1CCN(c2ccccc2)CC1 | i
Cc1ccccc1N1CCN(C(=O)CC2C(=O)NCCN2Cc2cccc(F)c2)CC1 (stereo not drawn) | i
SMILES | ST2 inh
O=C(O)CCN(CCC(=O)O)c1nnc(-c2ccccc2)o1 | i
O=C(CCCc1ccccc1)N1CCN(c2ccccn2)CC1 | i
CC(=O)c1ccc(NC(=O)CSc2nc(C)nc3c2c(=O)n(C)c(=O)n3C)cc1 | i
COCCOC(=O)C1=C(N)OC2=C(C(=O)CCC2)C1c1ccccc1 (stereo not drawn) | i
Cc1c(Cl)c([N+](=O)[O-])nn1CCCC(=O)Nc1cc(C(F)(F)F)ccc1Cl | i
CC(=O)Nc1ccc(CN(C)CC2(CO)CCOCC2)cc1 | i
COc1ccc(C(=O)NCCNc2ccc([N+](=O)[O-])cc2)cc1Cl | i
C=CCOc1ccc(/C=C2\SC(=O)N(CC(=O)N3CCOCC3)C2=O)cc1OC | 40.0%*
CCOc1cccc(C2C(C(=O)OC3CCCC3)=C(C)NC3=C2C(=O)C(C(=O)OC)C(C)C3)c1 (stereo not drawn) | i
COc1cc(/C=C2\C(=O)N(c3ccccc3)N=C2C)ccc1OCc1ccc(F)cc1 | i
CC(C)(C#N)C(O)c1ccccc1 (stereo not drawn) | i
Cc1ccc(C(=O)Nc2c(-c3cccs3)nc3ccccn23)cc1C | i
COCc1cc(C)n(CC(=O)c2ccccc2)c(=O)c1C#N | i
c1ccc2c(CN3CCOCC3)ccnc2c1 | 40.0%*
COCCNC(=O)CN1C(=O)/C(=C\c2ccc(Cl)cc2)Sc2ccccc21 | i
O=S(=O)(Nc1ccccn1)c1ccc(N=Cc2ccccc2OCc2ccccc2)cc1 | i
c1csc(CNc2ccc(-c3nc4ccccc4s3)cc2)c1 | i
C=CCNC(=O)c1cnn2c1NC(c1cccs1)CC2C(F)(F)F (stereo not drawn) | i
CC(=O)Nc1ccc(/C=C/c2ccccc2)cn1 | i
Cc1ccc(Cl)cc1NC1=CC(=NS(=O)(=O)c2cccs2)c2ccccc2C1=O | 56.0%*
Nc1[nH]nc2nc(N3CCCCCC3)nc(-c3ccccc3)c12 | i
Cc1ncnc(N2CCC(N3CCCC(C(=O)N4CCCC4)C3)CC2)c1C (stereo not drawn) | i
Cc1ccc(Cl)cc1NC(=O)c1cc(I)ccc1Cl | i
CCc1ccc(-n2c(CN3CCN(S(=O)(=O)c4ccc5c(c4)CCC5)CC3)nc3cccnc32)cc1 | i
c1ccc(CNc2nc(NC3CCCCC3)nc(N3CCOCC3)n2)cc1 | i
SMILES | ST2 inh
Cc1cc(C)nc(SCCS(=O)(=O)c2ccc(C(C)(C)C)cc2)n1 | i
Cc1ccc(C)c(NS(=O)(=O)c2cccc3c2C(=O)c2ccccc2C3=O)c1 | 54.0%*
O=C(O)c1c[nH]c2ccc(S(=O)(=O)NCc3ccc4c(c3)OCO4)cc2c1=O | i
Cc1cccc(CSC2=NCCN2C(=O)c2ccccc2C)c1 | i
COc1cccc(OCC(O)CN2CCOCC2)c1 (stereo not drawn) | i
CC1(C)CC(=O)C(C(C2=C(O)CC(C)(C)CC2=O)c2cccc(O)c2)C(=O)C1 (stereo not drawn) | i
Cc1ccc(S(=O)(=O)/C=C/C#N)cc1 | i
O=[N+]([O-])c1cccc(CN2CCCCCC2)c1 | i
O=c1cc2cc(O)[nH]c(=O)c2c(O)[nH]1 | 47.0%*
C=CCNC(=O)c1ccc2c(=O)n(CCc3ccccc3)c(=O)[nH]c2c1 | i
Nc1ccc(/C=C/C2C=CC=CC2)cc1 (stereo not drawn) | 47.0%*
COc1cccc(C2C(N3C(=O)c4ccccc4C3=O)C(=O)N2c2ccc(C)c(F)c2)c1 (stereo not drawn) | i
O=C(NCCSc1c[nH]c2ccccc12)c1ccc(Cl)cc1Cl | i
O=C(c1ccc2c(c1)C1C=CCC1C(c1ccc([N+](=O)[O-])cc1)N2)N1CCCC1 (stereo not drawn) | 40.0%*
Cc1cc(O)cc(C)c1CN1CCOC(CCCc2ccccc2)C1 (stereo not drawn) | i
c1ccc2ncc(Cn3cnnc3)cc2c1 | i
O=C(Nc1ccc(F)cc1F)c1cc(-c2ccc(Br)cc2)on1 | i
Cc1ccc(S(=O)(=O)N2CCN(c3nc(C)cc(N4CCOCC4)n3)CC2)cc1 | i
Cc1ccc(CNC(=O)CN2C(=O)/C(=C/c3ccccc3F)Sc3ccccc32)cc1 | i
CCOC(=O)c1c(N)n(-c2ccc(C)cc2C)c2nc3ccccc3nc12 | i
O=C(c1cc(F)ccc1F)C1CCCN(C(=O)C2=CCCC2)C1 (stereo not drawn) | i
OCCn1c(-c2cccc3[nH]ccc23)nc2ccccc21 | i
O=C(O)CCC(=O)N1N=C(c2ccccc2)CC1c1ccc(Cl)cc1 (stereo not drawn) | i
COc1cccc(C(=O)N2CCN(c3ccc(Cl)cc3)CC2)c1 | i
COc1ccc(CNC(=O)c2cc3cc4ccc(OC)cc4nc3o2)cc1 | i
Cc1ncc2c(c1CNC(=O)c1ccc3c(c1)OCO3)CCN(C(=O)CSc1ccccc1)C2 | i
O=C1Nc2ccccc2C(O)(C(=O)NCCCN2CCCCCC2)N1c1ccccc1 (stereo not drawn) | i
Cc1nnsc1CN(C)C(=O)CCC(=O)NC1CCCC1 | 97.0%*
COc1cc(NC(=O)Cn2c(=O)sc3ccccc32)cc(OC)c1 | i
